Test results taken from PubChem BioAssay.
The source made the active and inactive calls.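 The calls were made as follows, unless noted: active = inhibition at or above 50% at 10 µM; inactive = inhibition below 50%.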

What was measured:
[1] = inhibitors of TNFa-induced NFkB p65 translocation, primary screen, imaging, HUVEC, MLSMR starter and 10KST1 sets (AID 438;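 active = inhibition above 20% together with a positive visual image hit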;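 also: compound added about 3h40 before a 20 min TNFalpha stimulation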;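 as to inhibition: signal is the nuclear over cytoplasmic p65 intensity ratio per well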); details: HUVEC TNFa-induced p65 nuclear translocation; cell count: measured here: nuclei count (cytotoxicity indicator), at 2.08 µM; inhibition: at 2 µM, stronger effect = higher value, 0% TNFa-plus-vehicle, 100% no-TNFa wells
[2] = inhibitors of mutant huntingtin aggregation, primary screen, imaging, exon1htt(103Q)mCFP cells, high-content imaging (AID 483;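 active = visual image review flags a hit and inhibition of aggregation exceeds 20%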;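 also: compound exposure lasted 3 days before fixation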;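 as to nuclei count: percent of the per-plate median nuclei count of sample wells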); details: exon1htt(103Q)mCFP cell line, aggregate imaging, at 2 µM; inhibition of aggregation: stronger effect = higher value; nuclei count: measured here: cell count, toxicity
[3] = inhibitors of E-selectin induction by TNFa, primary screen, imaging, HUVEC, immunofluorescence, MLSMR starter and 10KST1 sets (AID 487;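 active = visually confirmed hit in the image check and inhibition above 20%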;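 as to inhibition: signal is fraction of cell area covered by stained E-selectin grains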;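 as to nuclei count: 100% = median nuclei count of all wells on the same plate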); details: HUVEC TNFalpha-induced E-selectin immunofluorescence imaging, at 2 µM; inhibition: stronger effect = higher value; nuclei count: measured here: cell number, toxicity
[4] = molecular target: Voltage-gated potassium channel subunit beta-2 (Rattus norvegicus) (UniProt P62483); test: KvBeta enzyme negative modulators, primary screen, biochemical, NADPH fluorescence (AID 622;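 active = fluorescence slope higher than the sample average by over 3 SD, cut at about -0.22 in these data, passing the limit was not always enough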;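 also: slope of raw intensity against log time taken from 70 to 1610 s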); details: recombinant KvBeta, 4-cyanobenzaldehyde reduction, at 10 µM, stronger effect = higher value
[5] = molecular target: Voltage-gated potassium channel subunit beta-2 (Rattus norvegicus) (UniProt P62483); test: KvBeta positive modulators, primary screen, biochemical, NADPH fluorescence (AID 623;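 active = NADPH fluorescence slope more negative than the mean of all samples by about 3 SD, 99.7% confidence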;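 also: fluorescence intensity change per second fitted from 20 to 320 s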); details: Recombinant KvBeta, NADPH fluorescence decrease slope, 10 min; at 10 µM; stronger effect = lower value
[6] = molecular target: Alpha-2C adrenergic receptor (Homo sapiens) (UniProt P18825); test: modulators of alpha2C/GIRK thallium flux, primary screen, cell-based, HEK293 alpha2C/GIRK1/2 (AID 624;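 active = fluorescence slope after compound addition differing from the mean of all screened samples at 99.7% confidence, in either direction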;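 also: slope of fluorescence ratio to pre-addition baseline per second over 15 to 24 s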); details: thallium flux BTC fluorescence, at 10 µM, actives lie on both sides
[7] = inhibitors of Sendai virus-induced IRF3 signaling, primary screen, TLR/RLR signaling modifier project, cell-based, Sendai virus stimulus, luciferase, 10K MLSCN set (AID 602276); details: HEK293 RL24 IRF3 luciferase reporter, at 10 µM, stronger effect = higher value;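 also: firefly luciferase from ISG56 promoter only with Renilla not read in this screen; 0% = Sendai virus plus DMSO and 100% = medium plus DMSO without virus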
[8] = inhibitors of poly I:C-induced TLR3 signaling, primary screen, cell-based, poly I:C stimulus, luciferase, 10K MLSCN set (AID 602277;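 active = inhibition of the reporter signal at or above 50%; inactive = inhibition below 50%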); details: HEK293-TLR3 RL24 IRF3 luciferase reporter, at 10 µM, stronger effect = higher value

Sequence of Voltage-gated potassium channel subunit beta-2 (Rattus norvegicus) (P62483 whole entry, looked up): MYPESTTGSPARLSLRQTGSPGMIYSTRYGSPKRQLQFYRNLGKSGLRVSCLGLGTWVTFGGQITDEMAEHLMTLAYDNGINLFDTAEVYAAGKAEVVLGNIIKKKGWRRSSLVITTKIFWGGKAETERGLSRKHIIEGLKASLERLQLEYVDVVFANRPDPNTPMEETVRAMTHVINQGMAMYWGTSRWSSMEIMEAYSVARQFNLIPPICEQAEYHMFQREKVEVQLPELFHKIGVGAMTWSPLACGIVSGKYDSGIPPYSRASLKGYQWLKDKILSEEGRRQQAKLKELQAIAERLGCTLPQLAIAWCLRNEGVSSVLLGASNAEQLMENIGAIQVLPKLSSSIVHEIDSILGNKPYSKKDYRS
Sequence of Alpha-2C adrenergic receptor (Homo sapiens) (P18825 whole entry, looked up): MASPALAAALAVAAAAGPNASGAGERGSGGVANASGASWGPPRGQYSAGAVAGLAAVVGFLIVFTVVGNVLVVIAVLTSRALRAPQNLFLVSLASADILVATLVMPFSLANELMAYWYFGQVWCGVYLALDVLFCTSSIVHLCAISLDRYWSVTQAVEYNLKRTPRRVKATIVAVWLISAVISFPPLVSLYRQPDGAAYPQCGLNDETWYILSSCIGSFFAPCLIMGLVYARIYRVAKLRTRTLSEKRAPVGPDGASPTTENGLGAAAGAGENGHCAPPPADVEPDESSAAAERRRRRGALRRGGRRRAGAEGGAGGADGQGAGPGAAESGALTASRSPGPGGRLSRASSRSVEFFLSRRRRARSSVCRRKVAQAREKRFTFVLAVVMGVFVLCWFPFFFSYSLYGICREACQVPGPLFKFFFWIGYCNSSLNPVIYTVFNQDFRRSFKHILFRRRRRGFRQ

| Structure (SMILES) | cell count [1] | inhibition [1] | inhibition of aggregation [2] | nuclei count [2] [%] | inhibition [3] | nuclei count [3] [%] | fluorescence slope [4] | NADPH fluorescence slope [5] | slope [6] | inhibition [7] | inhibition [8] |
| --- | --- | --- | --- | --- | --- | --- | --- | --- | --- | --- | --- |
| COc1cccc(-c2nc(CSCC(=O)N3CCc4ccccc43)c(C)o2)c1 | 326 | 8.5% (inactive) | -5.9% (inactive) | 108 | 22.5% (inactive) | 108 | -0.432 (inactive) | 2.9e-06 (inactive) | 0.00374 (inactive) | -10.3% (inactive) | -34.4% (inactive) |
| CCc1nnc(NC(=O)CSc2nnc(-c3cc4ccccc4cc3O)n2CC)s1 | 674 | -7.8% (inactive) | 1.7% (inactive) | 109 | -52.3% (inactive) | 125 | -0.511 (inactive) | 2.5e-06 (inactive) | 0.00587 (inactive) | 7.37% (inactive) | 11.2% (inactive) |
| Cc1cc(C)n(-c2nc(C)nc3sc4c(c23)CCC(C)C4)n1 (stereo not drawn) | 564 | -8.4% (inactive) | -2% (inactive) | 93.8 | -88% (inactive) | 121 | -0.465 (inactive) | 5.5e-06 (inactive) | 0.00248 (inactive) | -1.01% (inactive) | 32.1% (inactive) |
| CN(C)CCN1C(=O)c2oc3ccc(Cl)cc3c(=O)c2C1c1cccc(Br)c1 (stereo not drawn) | 229 | -8.1% (inactive) | 13.3% (inactive) | 83.3 | -36.3% (inactive) | 89.9 | -0.412 (inactive) | -1.4e-05 (inactive) | 0.00335 (inactive) | 17.2% (inactive) | 49.7% (inactive) |
| CCC1CCCCN1C(=O)CSc1nnc(-c2ccc(OC)cc2)o1 (stereo not drawn) | 599 | -4.4% (inactive) | 20.5% (inactive) | 96.8 | -27.4% (inactive) | 113 | -0.539 (inactive) | 3e-05 (inactive) | 0.0067 (inactive) | -5.53% (inactive) | -21.5% (inactive) |
| Cc1cc(NC(=O)CSc2nccn2-c2ccc(F)cc2)no1 | 433 | -0.3% (inactive) | -13.1% (inactive) | 111 | -184% (inactive) | 114 | -0.6 (inactive) | 9.8e-06 (inactive) | 0.00665 (inactive) | 13.6% (inactive) | 3.73% (inactive) |
| COC(=O)CSc1nc2nc(C)cc(C)n2n1 | 722 | -4.5% (inactive) | 0.1% (inactive) | 98.6 | -33.5% (inactive) | 108 | -0.552 (inactive) | -1.8e-05 (inactive) | 0.00719 (inactive) | 11.7% (inactive) | 28.1% (inactive) |
| COC(=O)c1ccc(-n2nnnc2SCc2nn[nH]n2)cc1 | 543 | -7.8% (inactive) | -11.5% (inactive) | 99.6 | -29% (inactive) | 130 | -0.35 (inactive) | 1.4e-05 (inactive) | 0.00668 (inactive) | -8.25% (inactive) | -3.28% (inactive) |
| O=C(NCc1ccco1)c1cc2cc3ccc(Cl)cc3nc2o1 | 198 | -4.9% (inactive) | 12.7% (inactive) | 105 | -23.3% (inactive) | 118 | -0.489 (inactive) | -3.4e-05 (inactive) | 0.00854 (inactive) | -5.73% (inactive) | -43.3% (inactive) |
| CCCC(=O)C1=C(N(C)c2ccccc2)CC(C)(C)C(C(=O)OC)C1=O (stereo not drawn) | 429 | -0.3% (inactive) | 3.6% (inactive) | 92.5 | -8.2% (inactive) | 121 | -0.445 (inactive) | -7.2e-06 (inactive) | 0.00268 (inactive) | 9.63% (inactive) | 33.4% (inactive) |
| CNC(=O)c1ccc(N(Cc2ccccc2C)S(C)(=O)=O)cc1 | 710 | -2.6% (inactive) | 0.9% (inactive) | 117 | -40.6% (inactive) | 116 | -0.636 (inactive) | -4.1e-05 (inactive) | 0.00383 (inactive) | 11.8% (inactive) | 11.4% (inactive) |
| CC(C)CNS(=O)(=O)c1ccc(OCC(=O)Nc2ccc3c(c2)OCO3)c(Cl)c1 | 463 | -12.1% (inactive) | -1.9% (inactive) | 81.6 | -0.6% (inactive) | 85.5 | -0.377 (inactive) | -2e-05 (inactive) | 0.00353 (inactive) | 6.42% (inactive) | 19.3% (inactive) |
| Cc1ccc(N2CCN(S(=O)(=O)N(C)C)CC2)c(C)c1 | 393 | -2.4% (inactive) | 23.9% (inactive) | 75.5 | -55.1% (inactive) | 107 | -0.559 (inactive) | -3.5e-06 (inactive) | 0.00671 (inactive) | 2.52% (inactive) | 4.97% (inactive) |
| CC(C)CNC(=O)C1CC(=O)OC12CCCCC2 (stereo not drawn) | 661 | -32.6% (inactive) | 4.3% (inactive) | 96.4 | -18.4% (inactive) | 107 | -0.594 (inactive) | -6.1e-05 (inactive) | 0.00558 (inactive) | 12.4% (inactive) | 19.6% (inactive) |
| O=C(OCC(=O)N1CCCC1)c1ccccc1OCc1ccccc1 | 576 | -10.8% (inactive) | -9.8% (inactive) | 95.3 | -42.5% (inactive) | 123 | -0.505 (inactive) | -3.9e-05 (inactive) | 0.00498 (inactive) | -11.3% (inactive) | 6.16% (inactive) |
| COc1ccc(C2C(C(=O)Nc3cccnc3)=C(C)Nc3nc(-c4cccs4)nn32)cc1OC (stereo not drawn) | 543 | 5.1% (inactive) | 2.5% (inactive) | 84.7 | 3.4% (inactive) | 104 | -0.593 (inactive) | -4.3e-05 (inactive) | 0.0064 (inactive) | 7.94% (inactive) | 31.3% (inactive) |
| O=C(Nc1ccccc1)C1=C(O)CC(c2ccoc2)CC1=Nc1ccccc1 (stereo not drawn) | 321 | -2.1% (inactive) | 7.8% (inactive) | 94.4 | -80.4% (inactive) | 121 | -0.422 (inactive) | -5.7e-05 (inactive) | 0.00565 (inactive) | 4% (inactive) | 16.9% (inactive) |
| CC(C)(C)c1nnc(NC(=O)C2CCN(c3ncccn3)CC2)s1 | 547 | -9.2% (inactive) | -2.6% (inactive) | 106 | -13.7% (inactive) | 111 | -0.512 (inactive) | -3.5e-05 (inactive) | 0.00755 (inactive) | 5.09% (inactive) | 31.5% (inactive) |
| O=C(c1ccco1)N1CCN(c2cccc(Cl)c2)CC1 | 665 | -1.9% (inactive) | 5.4% (inactive) | 115 | 24.2% (inactive) | 91.6 | -0.507 (inactive) | -7.7e-05 (inactive) | 0.00406 (inactive) | -26.6% (inactive) | -76.9% (inactive) |
| O=C(NCc1ccccc1)C1CCCN1S(=O)(=O)c1cccc2cccnc12 (stereo not drawn) | 521 | -4.4% (inactive) | -7.9% (inactive) | 67.5 | -42.2% (inactive) | 111 | -0.561 (inactive) | 3.4e-05 (inactive) | 0.00702 (inactive) | 3.4% (inactive) | 34.5% (inactive) |
| CCc1ccc(CNCc2cccnc2)cc1 | 273 | -1.6% (inactive) | 18% (inactive) | 101 | -19.3% (inactive) | 116 | -0.464 (inactive) | -3e-05 (inactive) | 0.00429 (inactive) | 3.34% (inactive) | 18.6% (inactive) |
| Cc1ccc2nsnc2c1S(=O)(=O)N(Cc1cc2cccc(C)c2[nH]c1=O)CC1CCCO1 (stereo not drawn) | 641 | 2.6% (inactive) | 6.3% (inactive) | 108 | 42.1% (inactive) | 92.6 | -0.578 (inactive) | -6.5e-05 (inactive) | 0.00367 (inactive) | 32.9% (inactive) | 18.9% (inactive) |
| COc1cccc(C(c2nnnn2CCc2ccccc2)N2CCN(c3ccccc3)CC2)c1OC (stereo not drawn) | 605 | -23.5% (inactive) | -19.6% (inactive) | 94.9 | 48.8% (inactive) | 91.6 | -0.516 (inactive) | -3e-06 (inactive) | 0.00514 (inactive) | 18.8% (inactive) | 10.1% (inactive) |
| Cc1c(C(=O)NCc2ccccn2)sc2nc(-c3ccc(F)cc3)cn12 | 482 | -5.5% (inactive) | -10% (inactive) | 61.1 | 10.9% (inactive) | 104 | -0.502 (inactive) | 1.3e-05 (inactive) | 0.00621 (inactive) | 17.6% (inactive) | -13.7% (inactive) |
| O=C(CCCOc1ccccc1)N1CCN(c2ccccn2)CC1 | 232 | -4.8% (inactive) | 15.3% (inactive) | 53.2 | -18.6% (inactive) | 78 | -0.487 (inactive) | -3.3e-07 (inactive) | 0.00525 (inactive) | 2.47% (inactive) | -54.1% (inactive) |
| C=CCNS(=O)(=O)c1ccc2nsnc2c1 | 383 | 2.2% (inactive) | 6.3% (inactive) | 89.1 | -33.6% (inactive) | 121 | -0.508 (inactive) | -3.2e-05 (inactive) | 0.0046 (inactive) | -4.18% (inactive) | -2.28% (inactive) |
| CN(C)CCCN1C(=O)CSC1c1ccccc1 (stereo not drawn) | 607 | -8.9% (inactive) | 30.6% (inactive) | 93.9 | -57.4% (inactive) | 104 | -0.541 (inactive) | -3e-05 (inactive) | 0.00787 (inactive) | 4.6% (inactive) | 35.9% (inactive) |
| O=C(Nc1ccc2c(c1)OCCO2)C1CCCN(S(=O)(=O)c2cnc[nH]2)C1 (stereo not drawn) | 628 | 4.1% (inactive) | -8% (inactive) | 102 | -29.5% (inactive) | 114 | -0.563 (inactive) | -4.5e-07 (inactive) | 0.00662 (inactive) | -16.1% (inactive) | -6.55% (inactive) |
